{"source": "paper PMC4336329", "about": "(PLoS ONE, 2015)", "note": "The campaign covered roughly 310,000 compounds. About 14,000 (4.5%) showed an effect of 50% or more. The effect is printed as a negative number. This is one part of a sample in which strong results are shown more often than they occur.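 Also: peak tail current of the secondary pulse compared with the same well before compound.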", "data": [{"molecular_target": "human ether-à-go-go-related gene (hERG) potassium channel (human, UniProt Q12809)", "sequence (Q12809 whole entry, looked up)": "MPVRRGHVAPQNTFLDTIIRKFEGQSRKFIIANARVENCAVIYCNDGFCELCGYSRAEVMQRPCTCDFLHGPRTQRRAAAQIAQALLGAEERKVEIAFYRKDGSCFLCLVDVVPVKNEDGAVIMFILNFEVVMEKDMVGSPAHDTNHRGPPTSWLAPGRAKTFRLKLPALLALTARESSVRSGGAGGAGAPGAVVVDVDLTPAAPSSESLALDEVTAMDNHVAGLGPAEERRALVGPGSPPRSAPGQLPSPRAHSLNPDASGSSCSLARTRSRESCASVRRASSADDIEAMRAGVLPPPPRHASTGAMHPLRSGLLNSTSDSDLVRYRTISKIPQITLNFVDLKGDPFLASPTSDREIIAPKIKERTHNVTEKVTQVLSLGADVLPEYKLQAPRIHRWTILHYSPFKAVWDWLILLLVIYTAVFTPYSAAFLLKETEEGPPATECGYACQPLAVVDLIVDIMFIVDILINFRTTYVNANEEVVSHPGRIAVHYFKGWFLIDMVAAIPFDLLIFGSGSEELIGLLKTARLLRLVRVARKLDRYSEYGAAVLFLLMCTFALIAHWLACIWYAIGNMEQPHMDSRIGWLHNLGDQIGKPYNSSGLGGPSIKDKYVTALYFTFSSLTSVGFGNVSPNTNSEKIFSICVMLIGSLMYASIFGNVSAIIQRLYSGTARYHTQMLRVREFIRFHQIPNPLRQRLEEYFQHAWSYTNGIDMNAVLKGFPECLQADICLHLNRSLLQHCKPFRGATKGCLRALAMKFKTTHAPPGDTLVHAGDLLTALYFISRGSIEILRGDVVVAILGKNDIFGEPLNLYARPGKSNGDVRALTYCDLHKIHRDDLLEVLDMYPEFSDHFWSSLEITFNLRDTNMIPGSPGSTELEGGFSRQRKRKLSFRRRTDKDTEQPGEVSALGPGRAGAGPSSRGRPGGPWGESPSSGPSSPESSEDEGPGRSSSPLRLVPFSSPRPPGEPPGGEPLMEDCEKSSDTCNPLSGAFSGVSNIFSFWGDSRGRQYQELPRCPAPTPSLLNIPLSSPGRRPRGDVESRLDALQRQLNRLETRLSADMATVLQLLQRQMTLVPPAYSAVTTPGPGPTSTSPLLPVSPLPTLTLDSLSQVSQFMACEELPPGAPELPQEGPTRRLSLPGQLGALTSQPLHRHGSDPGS", "test": "primary screen, population patch clamp on CHO cells stably expressing hERG; higher = less effect of the substance", "units": {"hERG current change (%, negative = inhibition) at 10uM": "%"}, "values": [{"smiles": "Cc1ccc(OCCCCCCN2CCNCC2)c(Br)c1.O=C(O)C(=O)O", "hERG current change (%, negative = inhibition) at 10uM": -30.3}, {"smiles": "CCOC(=O)C(C)/C(C)=N\\Nc1ccc([N+](=O)[O-])cc1[N+](=O)[O-]", "note": "(centres unmarked)", "hERG current change (%, negative = inhibition) at 10uM": -53.2}, {"smiles": "CC1CCN(S(=O)(=O)c2ccc(NC(=O)CSc3ncccc3C(=O)O)cc2)CC1", "hERG current change (%, negative = inhibition) at 10uM": 7.31}, {"smiles": "O=S(=O)(Nc1cccc2ccccc12)c1cccc2nonc12", "hERG current change (%, negative = inhibition) at 10uM": 3.98}, {"smiles": "O=c1oc2ccccc2c(O)c1CN1CCCCC1", "hERG current change (%, negative = inhibition) at 10uM": 13.9}, {"smiles": "Cc1cc(C)c2cc(CN(CCO)C(=O)NC3CCCCC3)c(=O)[nH]c2c1", "hERG current change (%, negative = inhibition) at 10uM": -3.62}, {"smiles": "Cc1cc(C)cc(N(C(=O)CNC(=O)c2ccco2)C(C(=O)NC2CCCCC2)c2ccncc2)c1", "note": "(centres unmarked)", "hERG current change (%, negative = inhibition) at 10uM": -10}, {"smiles": "O=C(Cc1ccc(S(=O)(=O)N2CCOCC2)s1)NCCOc1ccccc1", "hERG current change (%, negative = inhibition) at 10uM": -8.35}, {"smiles": "Cc1cc(C(=O)NCCCN2CCN(C3CCCCC3)CC2)n(-c2ccccc2)n1", "hERG current change (%, negative = inhibition) at 10uM": 2.76}, {"smiles": "COc1ccccc1-c1nnc(SC(C(=O)c2c[nH]c3ccccc23)c2ccccc2)n1C", "note": "(centres unmarked)", "hERG current change (%, negative = inhibition) at 10uM": 20.8}, {"smiles": "CC(C)(C)c1ccc(CS(=O)CC(O)CO)cc1", "note": "(centres unmarked)", "hERG current change (%, negative = inhibition) at 10uM": 19.3}, {"smiles": "CCCCOP(=O)(c1ccc(N(C)C)cc1)C(O)c1ccc(N(C)C)cc1", "note": "(centres unmarked)", "hERG current change (%, negative = inhibition) at 10uM": -5.3}, {"smiles": "O=[N+]([O-])c1ccc(N(c2ccccc2)c2ccccc2)cc1", "hERG current change (%, negative = inhibition) at 10uM": 4.46}, {"smiles": "Cc1cc(NCc2ccccn2)nc2ccccc12", "hERG current change (%, negative = inhibition) at 10uM": -15.4}, {"smiles": "COCCCn1c(-c2ccco2)nc2ccccc2c1=O", "hERG current change (%, negative = inhibition) at 10uM": -16}, {"smiles": "CCN(CC)CC(=O)N1c2ccccc2Sc2ccccc21", "hERG current change (%, negative = inhibition) at 10uM": 1.42}, {"smiles": "CCc1ccccc1NC(=O)CN1CCN(C(=O)CNC(=O)c2ccc(-c3ccccc3)cc2)CC1", "hERG current change (%, negative = inhibition) at 10uM": -57}, {"smiles": "CC(=O)c1cccc([N+](=O)[O-])c1", "hERG current change (%, negative = inhibition) at 10uM": 17.7}, {"smiles": "COc1ccccc1OCCC(=O)OCC(=O)c1c(N)n(C)c(=O)n(C)c1=O", "hERG current change (%, negative = inhibition) at 10uM": -10.3}, {"smiles": "Cc1ccc(OCCCC(=O)Nc2cc(Cl)ccc2-n2cncn2)cc1", "hERG current change (%, negative = inhibition) at 10uM": -22.4}, {"smiles": "O=C1C2CCCCN2C(=O)N1CCCCN1CCN(c2ccc([N+](=O)[O-])cc2)CC1", "note": "(centres unmarked)", "hERG current change (%, negative = inhibition) at 10uM": -75.8}, {"smiles": "COc1ccc2nc(NC(=O)CSCc3c(C)noc3C)sc2c1", "hERG current change (%, negative = inhibition) at 10uM": 1.24}, {"smiles": "CS(=O)(=O)Nc1ccc(C(=O)Nc2ccccc2-c2ccccc2)cc1", "hERG current change (%, negative = inhibition) at 10uM": -65.9}, {"smiles": "COc1ccc(CCNC(=O)CSc2ccc(Br)cc2)cc1OC", "hERG current change (%, negative = inhibition) at 10uM": 23}, {"smiles": "Cc1ccc(Cn2c(SCC(=O)N(C)C3CCS(=O)(=O)C3)nc3ccccc3c2=O)cc1", "note": "(centres unmarked)", "hERG current change (%, negative = inhibition) at 10uM": -60.8}, {"smiles": "O=C(COC(=O)c1ccc(Br)o1)Nc1ncc([N+](=O)[O-])s1", "hERG current change (%, negative = inhibition) at 10uM": 10.6}, {"smiles": "COc1ccc(S(=O)(=O)NCC2CCCN(Cc3ccc(C)o3)C2)cc1", "note": "(centres unmarked)", "hERG current change (%, negative = inhibition) at 10uM": -25.5}, {"smiles": "O=C(N1CCOCC1)N(Cc1ccco1)CC1CCCO1", "note": "(centres unmarked)", "hERG current change (%, negative = inhibition) at 10uM": -48.5}, {"smiles": "Cc1ccc2oc(C(=O)N3CCN(c4cccc(C)n4)CC3)c(C)c2c1", "hERG current change (%, negative = inhibition) at 10uM": 8.84}, {"smiles": "O=C(CN1CCN(C(=O)C2CCCO2)CC1)Nc1ccc(F)cc1", "note": "(centres unmarked)", "hERG current change (%, negative = inhibition) at 10uM": -66.1}, {"smiles": "COc1ccc(C(=O)CSc2nnc(CN3CCCC3)n2-c2ccc(F)cc2)c(OC)c1", "hERG current change (%, negative = inhibition) at 10uM": -23}, {"smiles": "Cc1ccc(NCc2nnc(SCc3ccc(C#N)cc3)n2Cc2ccco2)c(C)c1", "hERG current change (%, negative = inhibition) at 10uM": -70.8}, {"smiles": "CS(=O)(=O)N1CCN(c2ccccc2NC(=O)c2cc(Br)ccc2Cl)CC1", "hERG current change (%, negative = inhibition) at 10uM": -30.3}, {"smiles": "Cc1csc2ncc(C(=O)N3CCc4ccccc43)c(=O)n12", "hERG current change (%, negative = inhibition) at 10uM": 15.1}, {"smiles": "O=c1[nH]c(=O)n(CCc2ccccc2)c(O)c1C=NCCCn1ccnc1", "hERG current change (%, negative = inhibition) at 10uM": -2.66}, {"smiles": "CCc1cccc(NC(=O)C2CCCN(c3ncnc4c3nc3n4CCCCC3)C2)c1", "note": "(centres unmarked)", "hERG current change (%, negative = inhibition) at 10uM": -46.4}, {"smiles": "CCn1cc(CN2CCC(C(=O)Nc3cccc(-c4cccc(OC)c4)c3)CC2)c(C)n1", "hERG current change (%, negative = inhibition) at 10uM": -46.3}, {"smiles": "CCOc1ccccc1CN1CCNC(=O)C1CC(=O)NCc1nccn1CC", "note": "(centres unmarked)", "hERG current change (%, negative = inhibition) at 10uM": 18.8}, {"smiles": "O=C(COC(=O)c1cc([N+](=O)[O-])ccc1N1CCOCC1)Nc1ccc(Cl)cn1", "hERG current change (%, negative = inhibition) at 10uM": -61.5}, {"smiles": "COc1ccccc1N1CCN(CC(O)COc2ccc3c(C)cc(=O)oc3c2)CC1", "note": "(centres unmarked)", "hERG current change (%, negative = inhibition) at 10uM": -24.7}, {"smiles": "CC(Cc1ccccc1Sc1ccccc1O)N(C)C.Cl", "note": "(centres unmarked)", "hERG current change (%, negative = inhibition) at 10uM": -18.9}, {"smiles": "Cc1ccc2oc(=O)c3cc(C(=O)NCCCN4CCN(C)CC4)sc3c2c1", "hERG current change (%, negative = inhibition) at 10uM": -5.62}, {"smiles": "CCO.N#CC1=C(N)Oc2c(oc(CO)cc2=O)C1c1ccccc1[N+](=O)[O-]", "note": "(centres unmarked)", "hERG current change (%, negative = inhibition) at 10uM": -1.44}, {"smiles": "CC(=O)Nc1ccc(S(=O)(=O)NCc2ccc(C(=O)NCCCN3CCC(C)CC3)cc2)cc1", "hERG current change (%, negative = inhibition) at 10uM": 19.7}, {"smiles": "C=CCc1c(C)nc(SC(C)C)[nH]c1=O", "hERG current change (%, negative = inhibition) at 10uM": -2.85}, {"smiles": "O=C(NCCc1ccccc1)C(=O)NCC1CCCN1S(=O)(=O)c1ccccc1", "note": "(centres unmarked)", "hERG current change (%, negative = inhibition) at 10uM": -41.9}, {"smiles": "C=CCc1ccc(OCCOCCOc2cccc3ccc(C)nc23)c(OC)c1.O=C(O)C(=O)O", "hERG current change (%, negative = inhibition) at 10uM": -61.6}, {"smiles": "Cc1ccc(S(=O)(=O)N(C)C)cc1NC(=O)COC(=O)CCC1CCCC1", "hERG current change (%, negative = inhibition) at 10uM": -18.5}, {"smiles": "CC(OC(=O)/C=C/c1ccc(Br)cc1)C(=O)N1CCOCC1", "note": "(centres unmarked)", "hERG current change (%, negative = inhibition) at 10uM": -10.8}, {"smiles": "CCCCN(C)CCNC(=O)CN1C(=O)CSc2ccc(S(=O)(=O)N3CCCCC3)cc21", "hERG current change (%, negative = inhibition) at 10uM": -50.6}, {"smiles": "Cc1ccc(NC(=O)NCC(c2ccccc2)N(C)C)cc1", "note": "(centres unmarked)", "hERG current change (%, negative = inhibition) at 10uM": 12.4}, {"smiles": "CC(=O)NC1=NN(C(C)=O)C(C)(c2ccco2)S1", "note": "(centres unmarked)", "hERG current change (%, negative = inhibition) at 10uM": 14.6}, {"smiles": "Cc1ccnc(SCC(=O)N2CCN(c3cccc(Cl)c3)CC2)n1", "hERG current change (%, negative = inhibition) at 10uM": -25.2}]}]}
